# Compounds with a hit are over-represented: about 1.3% of the library has one in this group of screens.
# mIDH1 inhibitor: blocks human mutant IDH1 R132H enzyme; O75874; IDH1-R132H enzyme, NADPH consumption, diaphorase/resazurin fluorescence; Potency, µM (top dose mostly 76.6 µM), inactives show top-dose activity change, negative = inhibition, usual class: inhibitors; 390,000 tested, 0.093% active; further: nearly all actives have a fitted effect of over 65% in size
# Target sequence (O75874 whole entry R132H, stated change not applied): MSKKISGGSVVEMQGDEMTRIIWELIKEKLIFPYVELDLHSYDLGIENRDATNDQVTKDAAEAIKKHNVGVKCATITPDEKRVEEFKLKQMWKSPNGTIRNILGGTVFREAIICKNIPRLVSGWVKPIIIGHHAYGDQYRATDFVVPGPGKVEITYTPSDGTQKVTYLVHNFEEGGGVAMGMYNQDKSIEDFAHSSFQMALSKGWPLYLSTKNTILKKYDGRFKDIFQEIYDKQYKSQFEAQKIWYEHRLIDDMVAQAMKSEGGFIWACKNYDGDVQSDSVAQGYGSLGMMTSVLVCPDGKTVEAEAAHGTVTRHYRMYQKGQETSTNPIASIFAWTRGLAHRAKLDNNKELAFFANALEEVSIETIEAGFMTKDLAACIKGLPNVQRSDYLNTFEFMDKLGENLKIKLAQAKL
#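 IDH1-R132H (0.5 ug/mL dispensed) in pH 7.5 Tris buffer was preincubated 30 min with compound, then given a substrate mix of 0.016 mM NADPH and 2 mM alpha-KG for 80 min at room temperature; remaining NADPH was read by diaphorase/resazurin fluorescence.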
# Anesthetic bind: candidate novel general anesthetic via apoferritin binding. 350,000 tested, 0.074% active. Potency, µM (top dose mostly 77.5 µM), inactives show at the highest dose activity change, negative = displacement, most hits filed as inhibitors. P02791. apoferritin/1-aminoanthracene competitive binding, fluorescence; further: nearly all actives have a fitted effect of over 20% in size
# Target sequence (P02791 2-175 limits assumed): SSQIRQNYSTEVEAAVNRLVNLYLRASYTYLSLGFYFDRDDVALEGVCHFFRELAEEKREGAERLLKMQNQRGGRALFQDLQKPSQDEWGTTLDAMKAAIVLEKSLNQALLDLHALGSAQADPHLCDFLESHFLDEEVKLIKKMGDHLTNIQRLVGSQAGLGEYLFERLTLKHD
#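 Concentration-response curves derived by four-parameter Hill fitting of normalized fluorescence, where compounds displaced 1-AMA from 10 uM horse apoferritin following a brief 10 min room-temperature incubation; propofol titration acted as positive control.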
# PKM2 act: increases activity of human pyruvate kinase M2; P14618; purified PKM2, Kinase-Glo ATP luminescence, activation; response scale: 0% is enzyme alone, no compound; Potency, µM (top dose mostly 57.5 µM), inactives show at the highest dose activation, hits mostly activators; 260,000 tested, 0.34% active; AID 1631; further: nearly all actives have a fitted effect of over 55% in size
#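 ATP formation by purified human PK-M2, quantified via coupled luciferase luminescence after 1 h at room temperature with 0.1 mM ADP and 0.5 mM PEP final.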
# GALK inh: galactokinase (human) inhibition. Purified GALK, Kinase-Glo residual ATP luminescence. Potency, µM (series often up to 57.5 µM), for inactives: at the top dose activity change, negative = inhibition, usual class: inhibitors. 270,000 tested, 0.007% active. AID 1868
#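 5 nM enzyme, 35 uM ATP, 100 uM galactose, 20 mM HEPES pH8.0, 5 mM MgCl2; 1 h RT; residual ATP by Kinase-Glo Plus luminescence, qHTS format.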
# TrxR1 substrate: substrates of rat thioredoxin reductase 1; O89049; purified TrxR1 substrate turnover, NADPH consumption readout; Potency, µM (doses to about 114 µM), for the others: top-dose activity change, negative = substrate turnover; 390,000 tested, 0.01% active; further: nearly all actives have a fitted effect of over 50% in size
#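 Rat TrxR1, dispensed at 90 nM, was prereduced with 400 uM NADPH (final) for 5 min at ~22 deg C, then incubated with compound 15 min before 400 uM selenite. A first-read NADPH fluorescence drop versus no-compound background flagged substrates.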
# rTrxR1 inhibitor: inhibitors of rat thioredoxin reductase 1. O89049. recombinant rTrxR1, NADPH fluorescence consumption, selenite substrate. Potency, µM (highest dose often 114 µM), without a hit: at the top dose activity change, negative = inhibition, actives largely listed as inhibitors. 390,000 tested, 1% active. AID 588453; further: nearly all actives have a fitted effect of over 65% in size
#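 Rat TrxR1 (90 nM in the dispensed reagent) was pre-reduced with 400 uM NADPH for 5 min at room temperature, then incubated with compound for 15 min. After 400 uM selenite was added, NADPH fluorescence (Ex 340/Em 450 nm) was followed for 8 min.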
# Starred values were filed as active, the others as inactive; i = inactive; u = inconclusive; x = not tested or not shown; [ ] = dose if it differs, or a comment. The call rests on the fitted dose curve; in most records, active means well fitted curve in the direction sought with a large enough effect; inconclusive means small, poorly fitted or top-dose-only effect, or another doubt; inactive means no such curve, though single readings can be large; an effect the other way counts as inactive or inconclusive. On the % scale 0 is the no-effect control and ±100 the full control effect; potency means the concentration at half of the fitted maximal effect.
SMILES,mIDH1 inhibitor,Anesthetic bind,PKM2 act,GALK inh,TrxR1 substrate,rTrxR1 inhibitor
CCCCN(CC)C(=O)CSc1nc2n[nH]c(C)c2c(=N)n1-c1cccc(C)c1,-11%,-6%,2%,4%,-1%,16%
CN1C(=O)/C(=C\C(=O)c2cccs2)c2ccccc21,9%,u,1%,0%,0%[57.1 µM],-23%[57.1 µM]
COc1ccc(-c2cc(C(=O)O)c3c(C)nn(-c4ccccn4)c3n2)cc1,1%,5%,3%,3%,83%[57.1 µM],-50%
Fc1ccc(/C=C/c2ccc3ccccc3n2)cc1,x,x,x,x,-15%,u
O=S(=O)(CS(=O)(=O)c1ccccc1)c1ccccc1,3%,x,x,x,-10%,11µM*
COc1ccc(C(=O)CSc2nnc(-c3cccnc3)n2Cc2ccco2)cc1,9%,-21%,7%,0%,-9%,50µM*
CC(=O)c1cccc(NC(=S)NC(=O)c2ccccc2)c1,6%,-9%,0%,-2%,0%,35µM*
CC(=O)Oc1ccc(C(=O)[C@H]2[C@H]3C(=O)N(c4ccccc4)C(=O)[C@H]3[C@@H]3C=CC=NN32)cc1,u,-11%,21%,2%,-7%,11µM*
COc1ccc(-n2c(SCC(=O)Nc3ccc4c(c3)OCO4)nc3c([nH]c4ccccc43)c2=O)cc1,-9%,-6%,x,x,-1%[57.1 µM],26%[57.1 µM]
COC(=O)c1nn2c(C(F)(F)F)cc(-c3ccc(Br)o3)nc2c1Br,1%,-5%,-5%,7%,10%,6.3µM*
COC(=O)Oc1c(Br)c(=O)oc2ccccc12,2%,x,x,x,-2%,7.9µM*
CC(C)c1nnc(NC(=O)CCS(=O)(=O)c2nc(-c3cccs3)cc(C(F)(F)F)n2)s1,0%,u,11%,-1%,14%,35µM*
Cc1ccc(S(=O)(=O)NCCC(=O)Oc2ccc3ccc(=O)oc3c2)cc1,12%,155%,-5%,3%,94%,56µM*
CCCOc1ccc(CN(C(=O)c2nc(SC(C)C)ncc2Cl)C2CCS(=O)(=O)C2)cc1 (configuration not stated),0%,u,x,x,-5%,5%
CCOC(=O)CSC1=NC(=O)/C(=C\c2ccc(OC(C)=O)cc2)S1,-15%,-19%,7%,-3%,-8%,8.9µM*
CN(C)CCNc1oc(COc2ccc(Cl)cc2)nc1C#N,-5%,2%,-1%,-1%,8%,14µM*
O=S(=O)(NCC(c1ccco1)S(=O)(=O)c1cccs1)c1ccc(Cl)cc1 (configuration not stated),-8%,-8%,x,x,4%[57.1 µM],0.63µM*
COc1ccc(NC(=O)c2sc3nc4n(c(=O)c3c2C)CCC4)c(OC)c1,5%,-5%,x,x,-2%,39%[11.4 µM]
NS(=O)(=O)Nc1c(Br)cc(Br)c2cccnc12,x,x,x,x,9%[0.457 µM],28µM*
CC1=C(/C=C/C(C)=C/C=C/C(C)=C\C(=O)O)C(C)(C)CCC1,-4%,u,x,x,3%[57.1 µM],35µM*
COC(=O)CCSc1nc(N2CCOCC2)c2c(c1C#N)CC(C)(C)OC2,7%,-6%,x,0%,-7%[57.1 µM],2%
COc1ccc(S(=O)(=O)CCC(=O)NCc2ccc(C)o2)cc1,10%,-5%,13%,x,-1%[57.1 µM],20µM*
Cc1ccc2ncnc(NCc3ccco3)c2c1,x,x,x,x,-4%,79µM*
CCCN(CCC)CCCNC(=O)Cn1ncn2c(cc3sc(CC)cc32)c1=O,-3%,-13%,x,x,2%,11%
Cc1c(NC(=O)Nc2c(Cl)cccc2Cl)c(=O)n(-c2ccccc2)n1C,1%,3%,15%,7%,8%,18%
SMILES,mIDH1 inhibitor,Anesthetic bind,PKM2 act,GALK inh,TrxR1 substrate,rTrxR1 inhibitor
O=C1CCCc2c1cc(-c1ccccc1)n2-c1ccc(O)cc1,-11%,-9%,-3%,0%,-5%,5%
CC1=C(\C=C/C(C)=C/C=C\C(C)=C\C(=O)O)C(C)(C)CCC1,x,5%[29.3 µM],x,x,x,x
O=C(NNc1c(Cl)cccc1Cl)c1sccc1Cl,2%,u,16µM*,-9%,-19%[57.1 µM],18%[57.1 µM]
Cc1ccc2nc(N(CCCN(C)C)C(=O)c3sc4ccccc4c3Cl)sc2c1,2%,u,4%,-1%,-7%,50µM*
O=C(COC(=O)c1cccs1)c1ccccc1,5%,u,-9%,10%,7%[57.1 µM],-2%[57.1 µM]
CCC(=O)OCCNc1cc(Sc2nc3ccccc3s2)c2nonc2c1[N+](=O)[O-],4%,u,u,-1%,-1%,0.28µM*
COc1ccccc1NC(=O)Cc1csc(NC(=S)Nc2ccccc2)n1,-5%,-10%,-1%,1%,-1%,u
CC(C)(C)c1ccc(/C=C2\Oc3cc(OC(=O)N4CCOCC4)ccc3C2=O)cc1,1%,1%,3%,0%,-18%,50%[57.1 µM]
Cc1cccc(-c2nc3scc(CCNC(=O)c4ccccc4Cl)n3n2)c1,0%,-3%,x,x,1%[57.1 µM],7%[57.1 µM]
Cc1cccc(N2C(=O)C(Cl)=C(Nc3c(C)n(C)n(-c4ccccc4)c3=O)C2=O)c1C,-9%,-17%,-3%,1%,6%,22µM*
O=C(Nc1ccncc1)c1cnn2c1NC(=C1CC1)C=C2C(F)F,x,x,x,x,-1%,-10%
Cn1c(=O)c2nc(SCC(=O)Nc3cc(Cl)ccc3Cl)n(C)c2n(C)c1=O,-14%,5%,x,x,3%[57.1 µM],22%[57.1 µM]
Cc1cccnc1NC(=S)NC(=O)c1cncc(Br)c1,6%,-13%,-6%,6%,10%,32µM*
Cc1ccc(S(=O)(=O)Cc2cc(F)c([N+](=O)[O-])cc2[N+](=O)[O-])cc1,0%,-19%,-7%,-2%,-1%,18µM*
O=S(=O)(Nc1c(F)cccc1F)c1ccc2c(c1)OCCO2,-5%,3%,-4%,-1%,4%,15%
CCOC(=O)/C=C/C(=O)OCC(=O)Nc1ccc(OC)c(Cl)c1,16%,6%,1%,0%,3%,16µM*
CCCc1cc(=O)oc2c3c(ccc12)OCN(Cc1ccccc1OC)C3,4%,i,x,x,i,22µM*
Cc1cc(C(=O)c2ccc(Cl)cc2)c(NC(=O)CCl)s1,2%,-6%,-8%,-2%,13%[57.1 µM],4µM*
COc1ccccc1-c1nnc(SCCOc2ccccc2C)o1,x,-12%,x,x,-3%,40%

# Screening results deposited in PubChem by National Center for Advancing Translational Sciences (NCATS).
